This note sets out measurements from PubChem BioAssay (NCI).

Structures are written as SMILES. This is part of a sample that, as a whole, favours compounds with a hit. Of some 79,000 tested, about 15% had one in any assay. Unmarked numbers belong to inactive results. The source made the active and inactive calls. Cut-off read from the data, not from the text of the source: active = growth inhibition above about 70%; inactive = the rest.

The first assay in a line: NCI Yeast Anticancer Drug Screen. Data for the cln2 rad14 strain (AID 165).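 Note: 0% = growth equal to vehicle treated cultures.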 As to conditions: S. cerevisiae cln2 rad14 strain, at 50.0 µM (retest, dose inferred, filed as 5.0), hits give high values. The method, boiled down: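 Compounds are applied to the cln2 rad14 yeast strain, and growth is then compared with that of vehicle-treated cultures to give inhibition.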
Turning to `CCC1(c2ccc(N3C(=O)c4ccccc4C3=O)cc2)CCC(=O)NC1=O` (stereo not given), the growth inhibition was 3%.

In the case of `CN(C)c1c([N+](=O)[O-])cc(N2C(=O)C=CC2=O)cc1[N+](=O)[O-]`, the growth inhibition was 99% (active).

As to `CCOC1(OCC)Oc2c(Cl)c(Cl)c(Cl)c(Cl)c2OC1(OCC)OCC`, the growth inhibition was 97% (active).

Turning to `CC(=O)NC1=C(Oc2ccccc2)C(=O)c2ccccc2C1=O`, the growth inhibition is 100% (active).

For `CC1SC(=S)N(c2ccc(Cl)cc2)C1=O` (stereo not given), the growth inhibition is 28%.

As to `CC(NNC(=S)N1CC2CCC(CC2)C1)c1cc2ccccc2cn1` (stereo not given), the growth inhibition is 61%.

As for `CCCCCCCCCCCCCC(=O)N1CCOCC1`, the growth inhibition was 99% (active).

As for `COC(O)C(=O)c1c2c(cc3c1CC1(Cc4cc5c(cc4C1)CCC5)C3)CCC2` (stereo not given), the growth inhibition was 98% (active).

Take `CCC(=O)OCC(=O)c1ccc(-c2ccccc2)cc1`: the growth inhibition is -56%.

In the case of `CN(Cc1cnc2nc(N)nc(N)c2n1)c1ccc(C(=O)NC(CCC(=O)O)C(=O)O)cc1` (stereo not given), the growth inhibition is -10%.

As to `COc1ccc(C(=O)Nc2ccc(O)c(=O)cc2)cc1`, the growth inhibition was 2%.

Take `c1cc[c]([Sn]([NH]c2ncnc3[nH]cnc23)([NH]c2ncnc3[nH]cnc23)[c]2ccccc2)cc1`: the growth inhibition is 73% (active).

As for `CCCCCCCCCCCC1C(C#N)C(=O)NC(=O)C1C#N` (stereo not given), the growth inhibition is 82% (active).

With `c1ccc(CSc2nnc3c4ccccc4c4ccccc4c3n2)cc1`, the growth inhibition is -12%.

For `Cc1ccc(-n2cc(-c3ccc(Cl)cc3)c3c(N)ncnc32)cc1`, the growth inhibition is 96% (active).

Consider `C[C@]12CCC3[C@@H](CC[C@@H]4c5nonc5CC[C@]34C)C1CCC(=O)N2` (stereo not given in full), for which the growth inhibition was 13%.

With `CCN(CC)Cc1cc(N=Nc2c(O)ccc3c(N=Nc4ccc(O)c(CN(CC)CC)c4)c(O)ccc23)ccc1O`, the growth inhibition is 56%.

For `CC(C)(C)c1ccc(OC(=O)Nc2ccc(Cl)cc2[N+](=O)[O-])c(Br)c1`, the growth inhibition is 7%.

As for `CCC(CCCN(CC)CCc1ccccc1)OC(=O)c1cc(OC)c(OC)c(OC)c1` (stereo not given), the growth inhibition is 0%.

As for `CCN1/C(=C\c2cc[n+](CC)c3ccccc23)C=Cc2ccccc21`, the growth inhibition is 96% (active).

`CC1=C(C(=O)Nc2ccccc2C)C(c2ccc(Cl)c(Cl)c2)C(C(=O)Nc2ccccc2C)=C(C)N1`: the growth inhibition is 8%.

In the case of `Clc1ccc2nc3c(c(N4CCOCC4)c2c1)CCCC3`, the growth inhibition is 99% (active).

On to `N#Cc1cc2cccn2c2c1cnn2-c1ccccc1`, for which the growth inhibition was 7%.

Take `COc1cccc(C2c3cc4c(cc3OC(Nc3ccccc3)C2C)OCO4)c1O` (stereo not given): the growth inhibition was 97% (active).

For `Nc1nc(-c2ccccc2)c(-c2ccccc2)c(-c2nc(N)nc(-c3ccccc3)c2-c2ccccc2)n1`, the growth inhibition is 12%.

As to `CCOC(C)c1ccccc1` (stereo not given), the growth inhibition was 59%.

In the case of `O=C1OC(CCCl)(c2ccccc2)CC1CN1CCOCC1` (stereo not given), the growth inhibition is 56%.

As for `OC(Cc1ccccc1)(c1ccccc1)C(O)(Cc1ccccc1)c1ccccc1` (stereo not given), the growth inhibition was 53%.

Regarding `COc1ccc(N=N/N=c2\sc3cc(OC)ccc3n2C)cc1`, the growth inhibition is 63%.

Take `CCCCCC(CO)C(O)(C(F)(F)F)C(F)(F)F` (stereo not given): the growth inhibition was 15%.

On to `CC1=C(C(=O)Nc2ccccc2)C(c2ccccc2F)C(C(=O)Nc2ccccc2)=C(C)N1`, for which the growth inhibition was 37%.

Regarding `CCOCCC(=O)NNc1ccccc1`, the growth inhibition is 56%.

On to `CCOC(=O)C(Br)C(Br)c1cccc([N+](=O)[O-])c1` (stereo not given), for which the growth inhibition is 99% (active).

On to `Cc1ccc(-c2c(C#N)c(-c3ccccc3)n(NS(=O)(=O)c3ccc(C)cc3)c(=O)c2C#N)cc1`, for which the growth inhibition is 68%.

In the case of `CNC(=O)N1N[C@H](c2ccccc2)[C@@H]1c1ccccc1`, the growth inhibition was 32%.

Turning to `CCCCCCCCCN(CCCCCCCCC)CC(O)c1cc2c(c3ccccc13)CCCC2` (stereo not given), the growth inhibition was 90% (active).

As to `O=C(O)C(c1ccc(Cl)cc1)c1ccc(Cl)cc1`, the growth inhibition was 97% (active).

Turning to `O=C1c2ccc3ccccc3c2CN2C(=O)CCC12` (stereo not given), the growth inhibition was 66%.

As for `CCCCCCCCCCCCCCCCNc1ccn(C2CC(OP(=O)(O)OCC3OC(n4cc(CC)c(=O)[nH]c4=O)CC3O)C(CO)O2)c(=O)n1` (stereo not given), the growth inhibition was 64%.

Take `Cc1cc(Cl)c(O)c(-c2cc(-c3cccc([N+](=O)[O-])c3)c3c(N)[nH]c(=S)nc3n2)c1`: the growth inhibition is 33%.

Still in this assay, the particulars now being: S. cerevisiae cln2 rad14 strain, at 50.0 µM, hits give high values.
Take `CCC1(c2ccc(N3C(=O)c4ccccc4C3=O)cc2)CCC(=O)NC1=O` (stereo not given): the growth inhibition is 9.4%.

With `CN(C)c1c([N+](=O)[O-])cc(N2C(=O)C=CC2=O)cc1[N+](=O)[O-]`, the growth inhibition is 90.8% (active).

In the case of `CCOC1(OCC)Oc2c(Cl)c(Cl)c(Cl)c(Cl)c2OC1(OCC)OCC`, the growth inhibition is 97.4% (active).

Regarding `CC(=O)NC1=C(Oc2ccccc2)C(=O)c2ccccc2C1=O`, the growth inhibition is 70% (active).

As for `CC1SC(=S)N(c2ccc(Cl)cc2)C1=O` (stereo not given), the growth inhibition is -108%.

Regarding `CC(NNC(=S)N1CC2CCC(CC2)C1)c1cc2ccccc2cn1` (stereo not given), the growth inhibition is 92.6% (active).

On to `CCCCCCCCCCCCCC(=O)N1CCOCC1`, for which the growth inhibition is 96.5% (active).

Regarding `COC(O)C(=O)c1c2c(cc3c1CC1(Cc4cc5c(cc4C1)CCC5)C3)CCC2` (stereo not given), the growth inhibition is 87.6% (active).

As to `CCC(=O)OCC(=O)c1ccc(-c2ccccc2)cc1`, the growth inhibition is -5.4%.

On to `CN(Cc1cnc2nc(N)nc(N)c2n1)c1ccc(C(=O)NC(CCC(=O)O)C(=O)O)cc1` (stereo not given), for which the growth inhibition was 1.4%.

With `COc1ccc(C(=O)Nc2ccc(O)c(=O)cc2)cc1`, the growth inhibition was -60.6%.

In the case of `c1cc[c]([Sn]([NH]c2ncnc3[nH]cnc23)([NH]c2ncnc3[nH]cnc23)[c]2ccccc2)cc1`, the growth inhibition was 29.4%.

As for `CCCCCCCCCCCC1C(C#N)C(=O)NC(=O)C1C#N` (stereo not given), the growth inhibition is -8.05%.

Regarding `c1ccc(CSc2nnc3c4ccccc4c4ccccc4c3n2)cc1`, the growth inhibition was 29.4%.

As for `Cc1ccc(-n2cc(-c3ccc(Cl)cc3)c3c(N)ncnc32)cc1`, the growth inhibition is 88.3% (active).

For `C[C@]12CCC3[C@@H](CC[C@@H]4c5nonc5CC[C@]34C)C1CCC(=O)N2` (stereo not given in full), the growth inhibition was -3.6%.

Consider `CCN(CC)Cc1cc(N=Nc2c(O)ccc3c(N=Nc4ccc(O)c(CN(CC)CC)c4)c(O)ccc23)ccc1O`, for which the growth inhibition was 56.6%.

With `CC(C)(C)c1ccc(OC(=O)Nc2ccc(Cl)cc2[N+](=O)[O-])c(Br)c1`, the growth inhibition is 90.8% (active).

Take `CCC(CCCN(CC)CCc1ccccc1)OC(=O)c1cc(OC)c(OC)c(OC)c1` (stereo not given): the growth inhibition is 35.6%.

For the compound `CCN1/C(=C\c2cc[n+](CC)c3ccccc23)C=Cc2ccccc21`, the growth inhibition is -31.4%.

Turning to `CC1=C(C(=O)Nc2ccccc2C)C(c2ccc(Cl)c(Cl)c2)C(C(=O)Nc2ccccc2C)=C(C)N1`, the growth inhibition is 78.5% (active).

As to `Clc1ccc2nc3c(c(N4CCOCC4)c2c1)CCCC3`, the growth inhibition was 98.9% (active).

Take `N#Cc1cc2cccn2c2c1cnn2-c1ccccc1`: the growth inhibition is 9.65%.

Regarding `COc1cccc(C2c3cc4c(cc3OC(Nc3ccccc3)C2C)OCO4)c1O` (stereo not given), the growth inhibition was 89.7% (active).

As to `Nc1nc(-c2ccccc2)c(-c2ccccc2)c(-c2nc(N)nc(-c3ccccc3)c2-c2ccccc2)n1`, the growth inhibition was 2.45%.

In the case of `CCOC(C)c1ccccc1` (stereo not given), the growth inhibition is -16.9%.

As to `O=C1OC(CCCl)(c2ccccc2)CC1CN1CCOCC1` (stereo not given), the growth inhibition was 41.8%.

Regarding `OC(Cc1ccccc1)(c1ccccc1)C(O)(Cc1ccccc1)c1ccccc1` (stereo not given), the growth inhibition is 85.7% (active).

`COc1ccc(N=N/N=c2\sc3cc(OC)ccc3n2C)cc1`: the growth inhibition was 24.5%.

Take `CCCCCC(CO)C(O)(C(F)(F)F)C(F)(F)F` (stereo not given): the growth inhibition is 47.4%.

Turning to `CC1=C(C(=O)Nc2ccccc2)C(c2ccccc2F)C(C(=O)Nc2ccccc2)=C(C)N1`, the growth inhibition is -19.1%.

Take `CCOCCC(=O)NNc1ccccc1`: the growth inhibition was 56.8%.

Regarding `CCOC(=O)C(Br)C(Br)c1cccc([N+](=O)[O-])c1` (stereo not given), the growth inhibition was 98% (active).

Consider `Cc1ccc(-c2c(C#N)c(-c3ccccc3)n(NS(=O)(=O)c3ccc(C)cc3)c(=O)c2C#N)cc1`, for which the growth inhibition was 80.8% (active).

Turning to `CNC(=O)N1N[C@H](c2ccccc2)[C@@H]1c1ccccc1`, the growth inhibition is 36.9%.

`CCCCCCCCCN(CCCCCCCCC)CC(O)c1cc2c(c3ccccc13)CCCC2` (stereo not given): the growth inhibition is 98.9% (active).

On to `O=C(O)C(c1ccc(Cl)cc1)c1ccc(Cl)cc1`, for which the growth inhibition is 92.5% (active).

Regarding `O=C1c2ccc3ccccc3c2CN2C(=O)CCC12` (stereo not given), the growth inhibition was -4.3%.

As for `CCCCCCCCCCCCCCCCNc1ccn(C2CC(OP(=O)(O)OCC3OC(n4cc(CC)c(=O)[nH]c4=O)CC3O)C(CO)O2)c(=O)n1` (stereo not given), the growth inhibition is 39.5%.

On to `Cc1cc(Cl)c(O)c(-c2cc(-c3cccc([N+](=O)[O-])c3)c3c(N)[nH]c(=S)nc3n2)c1`, for which the growth inhibition was 55%.
